# This is a sample that favours compounds with a hit; in the whole collection about 11% have one here.
# PNC assembly inh: perinucleolar compartment assembly inhibition; PC3M PTB-GFP, PNC prevalence imaging, 16 h; hits give low values; activity change (PNC), negative = inhibition, % at 10 µM; 3.1% of 140,000 active;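 active = readout at or below -70, meaning at least 70% loss of cells showing the perinucleolar compartment, a nuclear body marking cancer cells; inconclusive = readout between -30 and a set limit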;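 also: plate controls were DMSO wells for no effect and camptothecin positive control wells for full effect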
#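 Read-out is percentage of cells bearing a perinucleolar compartment, from automated 20x imaging of fixed, Hoechst-stained PC3M PTB-GFP cells. Cells were seeded 4 h, then exposed 16 h to compound (23 nl of library stock) in duplicate plates.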
# HPGD block: inhibitors of human 15-hydroxyprostaglandin dehydrogenase (HPGD); purified HPGD, NADH fluorescence kinetic, PGE2 substrate; 4.3% of 150,000 active; Potency, µM, inactives show at the highest dose activity change, negative = inhibition, most hits filed as inhibitors; also: potency is read from the fitted curve at half-maximal effect
#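 NADH formation kinetics: reaction with 30 uM PGE2 and 1 mM NAD+ (final), 20 nM enzyme, Tris-HCl pH 8 with Tween 20, after 15 min compound preincubation at room temperature. Fluorescence change, last versus first of five reads.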
# ALOX12 inhib: 12-hLO (ALOX12) enzyme inhibition; purified 12-hLO, xylenol orange hydroperoxide absorbance; Potency, µM (doses to about 57.1 µM), for the others: at the top dose activity change, negative = inhibition, usual class: inhibitors; 0.12% of 150,000 active; AID 1452; active = well fitted curve in the direction sought with a large enough effect; inconclusive = small, poorly fitted or top-dose-only effect, or another doubt; inactive = no such curve, though single readings can be large; an effect the other way counts as inactive or inconclusive; also: potency is read from the fitted curve at half-maximal effect; nearly all actives have a fitted effect of over 55% in size
# Target sequence (P18054 whole entry, looked up): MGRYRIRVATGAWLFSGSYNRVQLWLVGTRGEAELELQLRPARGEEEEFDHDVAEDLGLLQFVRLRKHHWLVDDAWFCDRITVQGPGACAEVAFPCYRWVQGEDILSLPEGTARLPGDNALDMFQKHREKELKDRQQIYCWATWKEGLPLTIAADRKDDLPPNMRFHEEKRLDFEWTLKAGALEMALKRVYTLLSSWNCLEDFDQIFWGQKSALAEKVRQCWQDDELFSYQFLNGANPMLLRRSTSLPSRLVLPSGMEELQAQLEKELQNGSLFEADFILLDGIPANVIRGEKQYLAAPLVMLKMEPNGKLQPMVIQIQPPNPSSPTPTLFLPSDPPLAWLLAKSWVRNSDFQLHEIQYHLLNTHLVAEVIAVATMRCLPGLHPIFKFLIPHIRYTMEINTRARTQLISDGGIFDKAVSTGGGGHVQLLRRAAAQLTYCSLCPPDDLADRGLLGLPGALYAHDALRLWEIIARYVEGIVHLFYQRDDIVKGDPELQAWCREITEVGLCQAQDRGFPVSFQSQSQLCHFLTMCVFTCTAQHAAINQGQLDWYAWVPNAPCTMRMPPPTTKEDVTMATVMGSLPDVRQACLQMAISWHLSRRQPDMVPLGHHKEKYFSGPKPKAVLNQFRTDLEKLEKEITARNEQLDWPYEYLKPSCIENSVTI
#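 Hydroperoxide formation by human 12-lipoxygenase from 40 uM arachidonic acid was followed colorimetrically via ferric-xylenol orange complex, using the 573/405 nm absorbance ratio. Enzyme concentration was 150 nM, with 30 min reaction at room temperature.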
# IMPase Li cell: membrane-permeable IMPase blocker, potentiated with lithium. CHO-M1 cells, IP1 TR-FRET (IP-One), carbachol + lithium. Potency, µM (doses to about 59.4 µM), for inactives: top-dose activity, negative = IMPase inhibition, usual class: inhibitors. 0.35% of 210,000 active; active = well fitted curve in the direction sought with a large enough effect; inconclusive = small, poorly fitted or top-dose-only effect, or another doubt; inactive = no such curve, though single readings can be large; an effect the other way counts as inactive or inconclusive;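 also: IP1 builds up when IMPase is blocked and the TR-FRET signal falls; potency is read from the fitted curve at half-maximal effect; plate controls were basal vehicle for no effect and high inhibitor control for full effect; nearly all actives have a fitted effect of over 50% in size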
#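 CHO cells stably expressing M1 receptor (2000/well) were cultured 16–30 h, then exposed to compounds with a small lithium addition for 30 min at 37C. IP1 was measured by TR-FRET competition; AC50 from Hill fits.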
# IMPase cell inh: cell-permeable inhibitors of inositol monophosphatase (IMPase) | 120,000 tested, under 10 active | inhibition (IP1 accumulation), % at 46.1 µM | CHO-M1 cells, IP1 accumulation, HTRF TR-FRET ratio | AID 901; active = well fitted curve in the direction sought with a large enough effect in the signal ratio, not every such curve was filed as active; inconclusive = small, poorly fitted or top-dose-only effect, or a change in a side signal; inactive = no such curve, though single readings can be large or run the other way; the % refers to the signal ratio;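 also: cells stimulated with carbachol in lithium chloride buffer; plate controls were DMSO basal wells for no effect and reference inhibitor wells for full effect; higher means more IMPase inhibition seen as more IP1 and lower FRET ratio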
#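 In this qHTS, compounds (final up to 46 uM) act on CHO-M1 cells that are then activated through the M1 receptor with carbachol, in pH 7.4 buffer containing 50 mM LiCl, for 30 min. IP1 accumulation is quantified by the IP-One immunoassay.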
# ALDH1A1 block: ALDH1A1 (human) enzyme inhibition; P00352; Purified ALDH1A1, NADH fluorescence, propionaldehyde substrate; Potency, µM (titrated, usually from 75.3 µM), without a hit: top-dose activity, negative = inhibition, actives largely listed as inhibitors; 7.3% of 220,000 active;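 also: potency is read from the fitted curve at half-maximal effect; plate controls were no enzyme wells and a reference inhibitor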
# * marks the source's active call; other numbers are inactive results; ? = inconclusive; nt = no result shown; [ ] = remark or other dose. Unless noted, calls follow the shape of the dose curve; as a rule, active = well fitted inhibition curve with a large enough effect (not every such curve was filed as active); inconclusive = small, poorly fitted or top-dose-only effect, or another doubt; inactive = no such curve, though single readings can be large or run the other way. Unless noted, % is scaled to controls: 0 for no effect and ±100 for the full control effect.
SMILES,PNC assembly inh,HPGD block,ALOX12 inhib,IMPase Li cell,IMPase cell inh,ALDH1A1 block
COc1ccc(C(=S)NCS(=O)(=O)c2ccc(C)cc2)cc1,-23.5,25.1µM*,-24.3%,1.5%,nt,22.4µM*
Cc1cccc2cc(CN(Cc3ccc(F)cc3)Cc3nnnn3C3CCCC3)c(=O)[nH]c12,-17.7,6.9%,-2.3%,7.9%[38.3 µM],0.2,14.1µM*
COc1ccc(N2C(N)=C(C#N)C(c3ccsc3)C3=C2CCCC3=O)c(OC)c1 (stereo not drawn),-109.0*,-5.6%,-8.5%,7.0%,nt,-3.4%
CCOC(=O)C1C(c2cc(OC)c(OC)c(OC)c2)NC(=S)NC1(O)C(F)(F)F (stereo not drawn),?,31.6µM*,-13.2%,-5.5%[38.3 µM],-2.2,?
O=C(Nc1cccc(F)c1)N1CC[C@@]2(CCCN(C(=O)c3cc(C(F)(F)F)cc(C(F)(F)F)c3)C2)C1,nt,-4.4%,3.1%,2.7%,nt,4.5%
Cc1nc(N2CCOCC2)c2nc(-c3ccccc3)n(CCN(C)C)c2n1,nt,?,-0.9%,-5.8%,nt,?
S=C(NC1CCCCC1)NN(c1ccccc1)c1ccccc1,41.2,-0.4%,-30.0%,9.2%,nt,-4.9%
O=S1(=O)CCN(c2ccccc2CC(c2c[nH]c3ccccc23)c2c[nH]c3ccccc23)CC1,nt,-11.0%,-0.3%[11.4 µM],-0.4%,nt,?
Cc1ccc(-n2nnnc2C(Cl)c2nnnn2-c2ccc(C)cc2)cc1,20.6,5.01µM*,-1.8%,7.2%,3.5,-2.9%
CCn1c(C)cc(C=C2C(=O)c3ccccc3C2=O)c1C,nt,nt,nt,7.1%,nt,11.2µM*
Cc1ccc(NC(=S)NNC(=O)c2ccc(N3CCOCC3)c([N+](=O)[O-])c2)cc1Cl,0.1,-10.9%,?,1.3%,1.3,7.94µM*
CCOc1cc(/C=C(\C#N)C(=O)NCC2CCCO2)ccc1OCC(N)=O (stereo not drawn),nt,nt,nt,1.6%,nt,-13.9%
CCCC(O)(CCN1CCOCC1)c1ccc(Br)cc1 (stereo not drawn),4.0,-8.0%,-3.1%,42.6%[38.3 µM],15.7,5.01µM*
N#Cc1c(-c2ccco2)nc(SCC(=O)Nc2cccc(Cl)c2)[nH]c1=O,9.4,17.8µM*,-13.4%,10µM*,?,?
CCOC(=O)c1ccc(N2C(=O)CC(N(C)CCc3ccc(OC)c(OC)c3)C2=O)cc1 (stereo not drawn),24.4,-2.5%,-4.7%,13.1%[38.3 µM],2.3,10µM*
CCN(CC)c1ccc2cc(-c3nnc(-c4ccncc4)o3)c(=O)oc2c1,-119.2*,?,4.7%,3.3%[38.3 µM],4.4,?
Cc1ccc(/C=C/c2nc3ccccc3c(=O)n2CCc2ccccc2)cc1,-82.6*,-17.1%,2.6%,11.1%,3.5,13.0%
CCOC(=O)c1cc(-c2ccccc2)n(CC(=O)Nc2ccc(OC)c(OC)c2)c1C,-88.1*,-4.6%,-1.9%,4.5%,nt,7.5%
COC(=O)C1=C(C)NC(C)=C(C(=O)OCCSc2ccccc2)C1C (stereo not drawn),nt,nt,nt,18.4%,nt,?
CC(=O)c1ccc(Sc2ccc(C(C)=O)cc2)cc1,-25.3,17.8µM*,-3.5%,-8.0%,nt,0.1%
c1ccc(-n2nnnc2SCc2cccc(CSc3nnnn3-c3ccccc3)n2)cc1,26.1,-7.2%,-2.3%,7.1%,nt,1.58µM*
COC(=O)c1ccc(COc2ccccc2/C=C(\C#N)C(=O)Nc2ccc(C)cc2)cc1,?,-2.7%,-0.2%,3.4%,nt,6.9%
CCc1nnc(NC(=O)CSc2nnc(-c3ccncc3)n2C)s1,-100.0*,-8.5%,-0.9%,5.9%,-1.2,0.7%
COC(=O)C1=C(C(=O)c2ccccc2)C(c2ccc(O)c(OC)c2)n2nnnc2N1 (stereo not drawn),21.7,-4.8%,8.2%,14.9%[38.3 µM],3.9,8.6%
COCCN(C(=S)Nc1c(C)cccc1C)C(C)c1cccnc1 (stereo not drawn),?,-3.2%,0.3%,-1.0%,nt,10.8%
SMILES,PNC assembly inh,HPGD block,ALOX12 inhib,IMPase Li cell,IMPase cell inh,ALDH1A1 block
O=C(NNS(=O)(=O)c1ccc(C(=O)NC2CCCC2)cc1)c1ccncc1,nt,nt,nt,-0.7%,nt,2.82µM*
CCCn1nnc(NC(=O)/C=C/c2ccc(C(C)C)cc2)n1,nt,nt,nt,nt,nt,14.1µM*
O=C(O)c1ccc(NS(=O)(=O)c2ccsc2C(=O)O)cc1,nt,-12.9%,3.4%,-9.9%,nt,7.9%
O=C(N/N=C/c1coc2ccccc2c1=O)c1cn(-c2ccccc2)nc1-c1ccccc1,-11.0,-15.1%,0.6%,-8.3%,-4.6,3.16µM*
Cn1c(=O)[nH]c(=O)c2c1nc(CN1CCN(c3ccc(F)cc3)CC1)n2CCc1ccccc1,-100.0*,-10.5%,14.3%,5.0%,-0.8,-5.7%
OCC1OC(C#Cc2ccccc2)C=CC1OCc1ccccc1 (stereo not drawn),nt,nt,nt,nt,nt,5.6%[13.5 µM]
OCCN(CC(O)Cn1ccc2ccccc21)CC(O)Cn1ccc2ccccc21 (stereo not drawn),-12.5,-3.7%,-17.5%,-0.7%[38.3 µM],6.1,28.2µM*
COc1ccccc1N(O)C1CC(=O)N(c2ccc(Br)cc2)C1=O (stereo not drawn),?,28.2µM*,?,21.8%[38.3 µM],1.1,17.8µM*
CCCCC(=O)NCc1ccc2c(c1)cc(C)n2C,-10.1,1.12µM*,0.5%,-9.7%[38.3 µM],-8.2,-4.9%
CCN1C(=O)[C@H]2[C@H]3[C@H](O)[C@H](O)C/C(=N/O[C@@H](C)CN4CCCc5nc(C)c(C)cc54)[C@@H]3CC[C@@H]2C1=O,nt,nt,nt,nt,nt,-6.1%[13.5 µM]
Cc1noc(NS(=O)(=O)c2ccc(NC(=O)c3ccc(Br)cc3)cc2)c1C,nt,nt,nt,nt,-1.5,nt
CC1CCN(c2nc(Cl)nc(Nc3ccc([N+](=O)[O-])cc3)n2)CC1,32.6,-19.9%,-0.7%,18.6%,nt,15.8µM*
CCOC(=O)C1CN(S(=O)(=O)c2ccc(C)cc2)c2cc(S(=O)(=O)CC)ccc2O1 (stereo not drawn),19.5,-10.1%,-3.0%,4.3%[38.3 µM],-7.4,?
Cc1onc(-c2ccccc2Cl)c1C(=O)Nc1ccc(-c2cn3cccnc3n2)cc1,-91.1*,?,-0.7%,-14.6%[38.3 µM],-6.9,?
O=c1c2ccccc2nc(-c2ccccc2)n1Cc1ccco1,?,-18.1%,5.1%,0.1%[38.3 µM],-0.2,?
CCCCc1nc2c(c3c1C[C@H](C)OC3)CN(C(=O)C1CC1)CC2,nt,-0.6%,0.8%[11.4 µM],10.0%,nt,6.0%[13.5 µM]
CCOc1cccc(N2C(=O)CC(N3CCC(C(N)=O)(N4CCCCC4)CC3)C2=O)c1 (stereo not drawn),-14.9,-12.8%,-0.3%,-6.0%[38.3 µM],-1.5,25.1µM*
CCCCc1nc2ccccc2n2c(-c3ccc(OC)cc3)c3c(=O)n(C)c(=O)n(C)c3c12,nt,nt,nt,nt,6.1,nt
CN(Cc1ccc(-n2cccn2)cc1)C(=O)c1cnn2c1NC(c1ccco1)CC2C(F)(F)F (stereo not drawn),7.9,-26.3%,-8.4%,67.1%[38.3 µM],8.5[1.84 µM],7.94µM*
NCCC[C@@H](CC(=O)N[C@@H]1CCNC[C@H]1C(=O)N[C@H](CC(=O)N[C@@H](CCC(=O)O)CC(=O)O)Cc1c[nH]c2ccccc12)NC(=O)C[C@H](Cc1ccccc1)NC(=O)[C@@H]1CNCC[C@H]1N,nt,-7.9%,1.1%,13.8%,nt,-2.2%
CCOC(=O)c1c(NC(=O)CNCCOC)sc2c1CCCC2,256.1,-20.9%,-2.5%,12.8%,?,25.1µM*
CC(C)(C)OC(=O)N[C@H](Cc1ccccc1)C(=O)N1CCC(C(=O)O)CC1,-83.4*,-12.0%,-4.5%,10.1%[38.3 µM],-7.7,4.5%
O=C(CN(Cc1ccccc1)C(=O)CSc1nnc(COc2ccccc2)o1)NC1CCCC1,-10.7,?,1.8%,6.6%,22.5,?
COc1cc([N+](=O)[O-])c(OC)cc1SCc1n[nH]c(=S)n1-c1ccc(F)cc1,nt,nt,nt,nt,nt,2.24µM*
Nc1c(S(N)(=O)=O)cc(S(N)(=O)=O)cc1S(N)(=O)=O,nt,-5.4%,1.1%[11.4 µM],-10.6%,nt,1.5%[13.5 µM]

# Source: PubChem (National Center for Advancing Translational Sciences (NCATS))
